28 compounds from PubChem BioAssay (NCATS) can be followed below.

Records with an inconclusive call do not appear. Calls of active or inactive are those of the source. Calls come from the whole dose curve; as a rule, active = well fitted cell-killing curve with a large enough effect; inconclusive = small, poorly fitted or top-dose-only effect, or effect the other way; inactive = no such curve, though single readings can be large or run the other way.
% is set by controls: 0 for no effect and ±100 for the full control effect; potency is the fitted concentration of half-maximal effect.

This test in a line: qHTS of pediatric cancer cell lines to identify multiple opportunities for drug repurposing: Confirmatory screen for LAN-5 cells (AID 1347113). Note: nearly all actives have a fitted effect of over 65% in size. The conditions noted are these: LAN-5 neuroblastoma cell viability; series mostly up to 45.9 µM; activity change, negative = cytotoxicity: at the top concentration. The source says:
Drug repurposing or repositioning has been offered as a strategy for drug development in oncology programs. This approach has special potential for childhood cancers and other rare or orphan diseases, where the expected return on new drug development has been a disincentive to pharmaceuticals.
In this project we exploit the poly-pharmacology of drugs to discover new indications via phenotypic screening of a panel of 19 well-characterized cell lines derived from solid tumors seen in children and adolescents. The goal is to identify approved drugs with previously unrecognized anticancer properties that has the potential to reveal new mechanisms and biological processes involved in carcinogenesis or drug resistance. We employed a titration-based paradigm (quantitative high-throughput screening or qHTS), where all compounds were tested at multiple concentrations for their effect on cell viability. Concentration-response curves (CRCs) were derived directly from the primary screen, and both potency and efficacy values were used to identify compounds with robust bioactivity profiles. We screened the NIH Chemical Genomics Center (NCGC) Pharmaceutical Collection (NPC) and Mechanism Interrogation Plate (MIPE) small molecule collections of approved and investigational compounds against these cell lines; and measured metabolically active cells after 48 hours of compound treatment as a proxy for cell viability.
Assay Submitter: Nathalia J. Martinez, National Center for Advancing Translational Sciences, National Institutes of Health, Rockville, MD, USA; email: natalia.martinez@nih.gov
[1] Shen, M et al. Quantitative high-throughput phenotypic screening of pediatric cancer cell lines identifies multiple opportunities for drug repurposing. Oncotarget 2017 Dec 19;9(4):4758-4772. PMID 29435139.
The cells were obtained from University of North Carolina (UNC), Pediatric Preclinical Testing Program (PPT), and Coriell Institute (CI).
qHTS cell viability assay:
Cells were assayed in growth media at a density of 500-1,000 cells/well. Five microliters of cells were dispensed into 1,536-well, white, solid-bottom, TC-treated plates (Greiner Bio One) using a multidrop dispenser and incubated at 37 degrees C, 5% CO2, under a humidified atmosphere for 5 hours. Twenty-three nanoliters of compounds and controls (neutral control DMSO or positive control bortezomib at final concentration of 2.3 µM) were subsequently transferred by Kalypsys pintool. For primary screens, the MIPE collection was tested at 11-point dilutions (final concentrations range from 0.78 nM to 46 µM) and the NPC collection at 8-point dilutions (final concentrations range from 0.59 nM to 46 µM). Compounds tested in follow-up screens were assayed at 11-point dilutions. Cells were incubated for 48 hours, followed by addition of 3 µL of CellTiter-Glo (Promega). After a 15 min incubation at room temperature, samples were analyzed for luminescence intensity using a ViewLux High-throughput CCD imager equipped with clear filters.
Turning to `C[C@H]1CCCC=CC2C[C@H](O)C[C@@H]2[C@H](O)C=CC(=O)O1` (stereo partly drawn), the Potency was 0.117 µM (active).
Regarding `C[C@@H]1O[C@@H](O[C@@H]2C=C3CC[C@@H]4[C@@H](CC[C@]5(C)[C@H](c6ccc(=O)oc6)CC[C@@]45O)[C@@]3(C)CC2)[C@H](O)[C@H](O)[C@H]1O`, the Potency is 0.0585 µM (active).
Turning to `O=C(N[C@H]1CN2CCC1CC2)c1ccc(Cl)cc1`, the Potency is 23.3 µM (active).
Regarding `CO[C@H]1CCC(O[C@H]2C[C@H]([C@]3(C)CC[C@]4(C[C@H](O)[C@@H](C)[C@@H]([C@@H](C)C=C(C)C(=O)[C@H](C)C[C@H](C)C(=O)O)O4)O3)O[C@]3(O[C@@H]([C@H]4O[C@@](O)(CO)[C@H](C)C[C@H]4C)C[C@H]3C)[C@H]2C)O[C@H]1C` (stereo partly drawn), the Potency was 2.33 µM (active).
Consider `Cc1c(C(=O)Nc2cccc(C(F)(F)F)c2)cc(-c2ccccc2)n1CCCN1CCOCC1`, for which the Potency was 42.7 µM (active).
For `Cc1[nH]nc2ccc(-c3cncc(OC[C@@H](N)Cc4c[nH]c5ccccc45)c3)cc12`, the Potency was 2.33 µM (active).
Consider `CC=C(C)C(=O)N[C@@H](c1ccccc1)[C@@H](O)C(=O)O[C@H]1C[C@@]2(O)[C@@H](OC(=O)c3ccccc3)[C@@H]3[C@]4(OC(C)=O)CO[C@@H]4C[C@H](O)[C@@]3(C)C(=O)[C@H](OC(C)=O)C(=C1C)C2(C)C`, for which the “activity change, negative = cytotoxicity” value was -35.8% (inactive).
`CC(C)(O)C=CC(=O)[C@](C)(O)[C@H]1[C@H](O)C[C@]2(C)[C@@H]3CC=C4[C@@H](C=C(O)C(=O)C4(C)C)[C@]3(C)C(=O)C[C@@]12C`: the Potency was 0.0585 µM (active).
With `CCCN1CCO[C@@H]2c3cc(O)ccc3OC[C@@H]21`, the “activity change, negative = cytotoxicity” value was -10.4% (inactive).
For the compound `Cc1c(N)nc([C@H](CC(N)=O)NC[C@@H](N)C(N)=O)nc1C(=O)N[C@H](C(=O)N[C@@H](C)[C@H](O)[C@@H](C)C(=O)N[C@@H](C(=O)NCCc1nc(-c2nc(C(=O)NCCC[S+](C)C)cs2)cs1)[C@@H](C)O)C(O[C@H]1O[C@H](CO)[C@H](O)[C@@H](O)[C@@H]1O[C@H]1O[C@H](CO)[C@@H](O)[C@H](OC(N)=O)[C@H]1O)c1cnc[nH]1` (stereo partly drawn), the “outcome” value was “inactive [at 45.9 µM]”.
Turning to `CC1=C(O)C(=O)C=C2C1=CC=C1[C@@]2(C)CC[C@@]2(C)[C@@H]3C[C@](C)(C(=O)O)CC[C@]3(C)CC[C@]12C`, the Potency was 1.85 µM (active).
As to `C[C@@H]1CC[C@@]2(OC1)O[C@H]1C[C@H]3[C@@H]4CC=C5C[C@@H](O[C@@H]6O[C@H](CO)[C@@H](O[C@@H]7O[C@@H](C)[C@H](O)[C@@H](O)[C@@H]7O)[C@H](O)[C@@H]6O[C@@H]6O[C@@H](C)[C@H](O)[C@@H](O)[C@@H]6O)CC[C@]5(C)[C@@H]4CC[C@]3(C)[C@@H]1[C@H]2C`, the Potency is 4.65 µM (active).
In the case of `O=c1[nH]c2ccc(Cl)cc2c(N[C@@H]2CN3CCC2CC3)c1-c1nc2ccccc2[nH]1`, the Potency was 1.47 µM (active).
As for `O=C(O)COc1nc(Cl)c(Cl)cc1Cl`, the compound was called inactive.
With `CC[C@@H]1[C@@H](C)O[C@@](O)([C@@H](C)[C@H](O)[C@H](C)[C@H]2OC(=O)C=CC=C[C@@H](C)[C@@H]([C@@H](C)[C@@H](O)[C@H](C)[C@@]3(O)C[C@H](O[C@H]4C[C@H](O)[C@H](O)[C@H](C)O4)[C@H](CC)[C@@H](C)O3)OC(=O)C=CC=C[C@@H]2C)C[C@H]1O[C@H]1C[C@H](O)[C@H](O)[C@H](C)O1`, the “activity change, negative = cytotoxicity” value is 11.3% (inactive).
With `CS(=O)(=O)c1ccc(C(=O)C2C(=O)CCCC2=O)c([N+](=O)[O-])c1`, the outcome was inactive.
In the case of `CC[C@@]1(O)C(=O)OCc2c1cc1n(c2=O)Cc2cc3ccccc3nc2-1`, the Potency is 0.0585 µM (active).
As to `CC(C)[C@]12O[C@@H]1[C@@H]1O[C@]13[C@]1(O[C@H]1C[C@@H]1C4=C(CC[C@@]13C)C(=O)OC4)[C@H]2O`, the Potency is 0.147 µM (active).
As to `C[C@@]12OC(=O)[C@]1([C@@H](O)[C@@H]1C=CCCC1)NC(=O)[C@H]2CCCl`, the Potency was 0.737 µM (active).
As to `CC(C)N[C@@H]1CCn2c(=O)[nH]c3cccc(c32)[C@@H]1O`, the “activity change, negative = cytotoxicity” value is 20.3% (inactive).
On to `COc1cc2cc(c1Cl)N(C)C(=O)C[C@H](OC(=O)C(C)C)[C@]1(C)O[C@H]1[C@H](C)[C@@H]1C[C@@](O)(NC(=O)O1)[C@H](OC)C=CC=C(C)C2`, for which the Potency was 1.17 µM (active).
In the case of `O=C(O)CCCOc1ccc(Cl)cc1Cl`, the “activity change, negative = cytotoxicity” value is 10% [at 95.5 µM] (inactive).
Turning to `S=C(SSC(=S)N1CCCCC1)N1CCCCC1`, the Potency is 1.04 µM (active).
For `CC(=O)[O][Hg][c]1ccccc1`, the Potency is 3.29 µM (active).
For the compound `CCCCCC[C@H]1C(=O)O[C@H](C)[C@H](NC(=O)c2cccc(NC=O)c2O)C(=O)O[C@@H](C)[C@@H]1OC(=O)CC(C)C`, the Potency was 5.85 µM (active).
As to `CCC(=O)OC1CCC2C3CCC4=CC(=O)CC[C@@]4(C)C3CC[C@]12C` (stereo partly drawn), the “activity change, negative = cytotoxicity” value was -3.88% (inactive).
As to `C=CCON=C(C[C@H]1O[C@@H]2O[C@]3(C)CC[C@@H]4[C@H](C)CC[C@@H]([C@H]1C)[C@@]24OO3)[C@H]1O[C@@H]2O[C@]3(C)CC[C@H]4[C@H](C)CC[C@@H]([C@@H]1C)[C@@]24OO3`, the Potency was 0.522 µM (active).
Same read-out and setting: with `Cc1ccccc1-n1c(Cn2ncc3c(N)ncnc32)nc2cccc(C)c2c1=O` the figure was 0.522 µM (active).
